Among the data in PubChem BioAssay (NCATS) are Potency and outcome values, retold here.

In experiment [1] the target is Glutaminase kidney isoform, mitochondrial (Homo sapiens) (UniProt O94925). In words: qHTS for Inhibitors of Glutaminase (GLS): LOPAC Validation (AID 624146).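 Further: glutamate product detected by oxidase and peroxidase coupled Amplex red fluorescence gain; nearly all actives have a fitted effect of over 60% in size.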 Conditions: glutaminase enzyme activity inhibition; series mostly up to 46.1 µM. In a few lines:
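Read-out is an Amplex red fluorescence increase coupled through glutamate oxidase and HRP, measured before and after 30 min room-temperature incubation. hKGA is in 45 mM KH2PO4 (pH 8.2) with 0.02% Tween-20; glutamine added as 1mM solution.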
On the technique in general: Quantitative high-throughput screening tests each substance at several concentrations.

Experiment [2] is described as follows: qHTS of Trypanosoma Brucei Inhibitors: LOPAC Validation (AID 624147). Conditions: purified enzyme assay, luminescence, 45 min; series mostly up to 57.5 µM. A digest of the protocol: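 ADP (130 uM final) triggers the TbPYK reaction after compound addition; incubation is 45 min at room temperature. Kinase-Glo Plus is then added and luminescence imaged. Normalized data are fitted to concentration-effect curves.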

Experiment [3] has as its target Glucagon-like peptide 1 receptor (Homo sapiens) (UniProt P43220). In words: qHTS of GLP-1 Receptor Agonists: LOPAC Validation (AID 624148).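 Further: luminescence from a luciferase reporter switched on by cAMP; higher luminescence signal means agonism.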 Conditions: GLP-1R agonist cell assay; series mostly up to 46.1 µM. A digest of the protocol: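 Agonism scored as increased luciferase luminescence driven by cAMP in HEK293 clones carrying GLP-1R. Cells settled 12 hours, received compound for 4-6 hr at 37 deg C, 5% CO2, and were read after 12 min detection reagent at RT.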

A short description of experiment [4]: qHTS of Nrf2 Activators: LOPAC Validation (AID 624149). Conditions: Nrf2/ARE reporter cell assay; series mostly up to 46.1 µM. In a few lines:
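Cells (AREc32_Fluc) are plated at 1000 per well in OPTI-MEM containing 5% FBS and left overnight. Compounds are pinned in and incubated 24 hr at 37 deg C, and firefly luciferase is detected with Steady-Glo.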

The nature of experiment [5]: HTS Assay for Allosteric Antagonists of the Human D2 Dopamine Receptor: Hit Validation in HTRF (AID 624455).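 Further: stable D1 dopamine receptor cell line scored for blocking the D1 response.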 Conditions: Cells stably expressing D1 dopamine receptor, inhibition mode; series mostly up to 46.1 µM. A digest of the protocol: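 Inhibition of the D1-mediated response is measured by HTRF in cells that stably express the D1 dopamine receptor. Compounds reaching this step are hits from calcium-flux antagonism testing at EC80 dopamine in inducible Hek293 Trex D2 cells.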
Background: Time-resolved FRET reads energy transfer from a long-lived donor to a nearby acceptor.

Experiment [6] has as its target Luciferin 4-monooxygenase (Photinus pyralis) (UniProt P08659). Put plainly: Biochemical firefly luciferase enzyme assay for NPC (AID 624030).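 Further: purified P. pyralis luciferase at 10 nM with luciferin and ATP substrate; nearly all actives have a fitted effect of over 70% in size.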 Conditions: purified P. pyralis luciferase, luminescence, 5 min; series mostly up to 58.6 µM. In a few lines:
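Direct inhibition of firefly luciferase enzyme (10 nM final, 50 mM Tris Acetate) assessed by luminescence within 5 minutes. Percent activity scaled between DMSO and PTC124 positive control, with concentration-effect curves classified by fit quality and response.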

Experiment [7] concerns the target Voltage-gated inwardly rectifying potassium channel KCNH2 (Homo sapiens) (UniProt Q12809). In words: qHTS Assay for Small Molecule Inhibitors of the Human hERG Channel Activity (AID 588834).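 Further: lower thallium flux fluorescence means stronger hERG block; nearly all actives have a fitted effect of over 50% in size.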 Further: potency means the concentration at half of the fitted maximal effect. Conditions: U2OS BacMam hERG, FluxOR thallium flux fluorescence; series mostly up to 92.2 µM. In a few lines: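 Thallium serves as surrogate for K+ influx through BacMam-delivered hERG in U2OS cells. Compounds are added for about 10 minutes after dye loading; stimulation buffer then starts flux, monitored kinetically on FDSS.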

Experiment [8] in a line: S16 Schwann cell PMP22 intronic element firefly luciferase assay (AID 624032). Further: nearly all actives have a fitted effect of over 30% in size. Conditions: S16 rat Schwann cells, PMP22 element FLuc, 24 h; series mostly up to 57.5 µM. In a few lines: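 Luciferase reporter of PMP22 intronic-element expression in stably transfected S16 rat Schwann cells, read by ONE-Glo luminescence after 24 h compound exposure at 37 C. Activity scaled between DMSO (0%) and positive-control PTC124; concentration-effect curves quality-classified.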

Experiment [9] is described as follows: S16 Schwann cell PMP22 intronic element beta-lactamase assay (AID 624044; calls by dose curve; further: nearly all actives have a fitted effect of over 15% in size). Conditions: S16 rat Schwann cells, PMP22 element beta-lactamase FRET, 24 h; series mostly up to 38.3 µM. A digest of the protocol: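 Beta-lactamase reporter under a PMP22 intronic regulatory element in stable S16 rat Schwann cells; 24 h compound exposure. 460 nm blue signal normalized between DMSO (0%) and potassium clavulanate, with 535 nm FRET tracking viability; curves classed by r2 and response.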

Records with an inconclusive call do not appear. Entries that show only a call come without a potency. Activity calls are given as the source filed them. Unless noted, the call rests on the fitted dose curve; in most records, active means well fitted curve in the direction sought with a large enough effect; inconclusive means small, poorly fitted or top-dose-only effect, or another doubt; inactive means no such curve, though single readings can be large; an effect the other way counts as inactive or inconclusive.

Luciferin 4-monooxygenase (Photinus pyralis), sequence (P08659 whole entry, looked up): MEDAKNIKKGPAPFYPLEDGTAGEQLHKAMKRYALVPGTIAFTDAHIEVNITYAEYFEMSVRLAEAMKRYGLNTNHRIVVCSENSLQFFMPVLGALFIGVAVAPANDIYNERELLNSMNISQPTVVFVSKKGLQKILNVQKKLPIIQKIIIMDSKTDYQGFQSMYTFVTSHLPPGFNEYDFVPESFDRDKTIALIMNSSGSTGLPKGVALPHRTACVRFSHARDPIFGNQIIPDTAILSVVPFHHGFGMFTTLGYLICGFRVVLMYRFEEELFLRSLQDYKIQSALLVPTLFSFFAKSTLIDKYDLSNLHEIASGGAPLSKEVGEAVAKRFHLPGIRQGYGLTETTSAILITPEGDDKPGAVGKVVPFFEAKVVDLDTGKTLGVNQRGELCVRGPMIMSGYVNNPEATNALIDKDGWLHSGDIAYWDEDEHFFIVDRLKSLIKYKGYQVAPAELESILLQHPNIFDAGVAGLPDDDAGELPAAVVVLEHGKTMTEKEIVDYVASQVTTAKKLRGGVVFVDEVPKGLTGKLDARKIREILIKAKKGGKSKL
Glucagon-like peptide 1 receptor (Homo sapiens), sequence (P43220 whole entry, looked up): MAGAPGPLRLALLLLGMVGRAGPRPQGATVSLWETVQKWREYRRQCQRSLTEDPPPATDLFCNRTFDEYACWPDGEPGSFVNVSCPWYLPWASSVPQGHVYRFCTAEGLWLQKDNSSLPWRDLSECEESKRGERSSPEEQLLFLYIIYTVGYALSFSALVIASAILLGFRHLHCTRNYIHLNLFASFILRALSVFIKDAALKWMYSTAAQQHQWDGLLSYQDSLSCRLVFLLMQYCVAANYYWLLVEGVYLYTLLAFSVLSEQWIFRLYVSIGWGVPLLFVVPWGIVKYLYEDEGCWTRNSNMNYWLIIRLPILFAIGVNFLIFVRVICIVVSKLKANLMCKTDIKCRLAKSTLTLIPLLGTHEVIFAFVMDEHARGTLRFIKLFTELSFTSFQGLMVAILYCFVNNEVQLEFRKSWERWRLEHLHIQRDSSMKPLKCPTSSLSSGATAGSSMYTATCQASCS
Glutaminase kidney isoform, mitochondrial (Homo sapiens), sequence (O94925 whole entry, looked up, canonical isoform): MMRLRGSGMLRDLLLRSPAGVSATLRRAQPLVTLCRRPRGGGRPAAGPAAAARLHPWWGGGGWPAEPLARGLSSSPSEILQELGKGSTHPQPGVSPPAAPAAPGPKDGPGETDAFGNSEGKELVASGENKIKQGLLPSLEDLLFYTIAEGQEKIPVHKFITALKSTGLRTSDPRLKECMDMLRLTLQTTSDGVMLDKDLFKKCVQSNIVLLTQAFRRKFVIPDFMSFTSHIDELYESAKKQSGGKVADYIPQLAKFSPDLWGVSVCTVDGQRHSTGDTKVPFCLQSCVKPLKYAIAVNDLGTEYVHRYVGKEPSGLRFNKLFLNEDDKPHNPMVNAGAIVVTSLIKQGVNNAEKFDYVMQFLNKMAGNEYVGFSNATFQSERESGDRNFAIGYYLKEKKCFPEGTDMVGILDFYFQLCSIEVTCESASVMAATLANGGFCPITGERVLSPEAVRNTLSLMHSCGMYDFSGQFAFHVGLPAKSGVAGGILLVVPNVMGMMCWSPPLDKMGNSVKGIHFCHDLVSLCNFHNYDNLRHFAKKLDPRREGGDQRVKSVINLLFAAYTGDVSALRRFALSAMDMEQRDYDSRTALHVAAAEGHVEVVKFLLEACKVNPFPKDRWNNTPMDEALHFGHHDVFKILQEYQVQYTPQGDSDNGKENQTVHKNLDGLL
Voltage-gated inwardly rectifying potassium channel KCNH2 (Homo sapiens), sequence (Q12809 whole entry, looked up): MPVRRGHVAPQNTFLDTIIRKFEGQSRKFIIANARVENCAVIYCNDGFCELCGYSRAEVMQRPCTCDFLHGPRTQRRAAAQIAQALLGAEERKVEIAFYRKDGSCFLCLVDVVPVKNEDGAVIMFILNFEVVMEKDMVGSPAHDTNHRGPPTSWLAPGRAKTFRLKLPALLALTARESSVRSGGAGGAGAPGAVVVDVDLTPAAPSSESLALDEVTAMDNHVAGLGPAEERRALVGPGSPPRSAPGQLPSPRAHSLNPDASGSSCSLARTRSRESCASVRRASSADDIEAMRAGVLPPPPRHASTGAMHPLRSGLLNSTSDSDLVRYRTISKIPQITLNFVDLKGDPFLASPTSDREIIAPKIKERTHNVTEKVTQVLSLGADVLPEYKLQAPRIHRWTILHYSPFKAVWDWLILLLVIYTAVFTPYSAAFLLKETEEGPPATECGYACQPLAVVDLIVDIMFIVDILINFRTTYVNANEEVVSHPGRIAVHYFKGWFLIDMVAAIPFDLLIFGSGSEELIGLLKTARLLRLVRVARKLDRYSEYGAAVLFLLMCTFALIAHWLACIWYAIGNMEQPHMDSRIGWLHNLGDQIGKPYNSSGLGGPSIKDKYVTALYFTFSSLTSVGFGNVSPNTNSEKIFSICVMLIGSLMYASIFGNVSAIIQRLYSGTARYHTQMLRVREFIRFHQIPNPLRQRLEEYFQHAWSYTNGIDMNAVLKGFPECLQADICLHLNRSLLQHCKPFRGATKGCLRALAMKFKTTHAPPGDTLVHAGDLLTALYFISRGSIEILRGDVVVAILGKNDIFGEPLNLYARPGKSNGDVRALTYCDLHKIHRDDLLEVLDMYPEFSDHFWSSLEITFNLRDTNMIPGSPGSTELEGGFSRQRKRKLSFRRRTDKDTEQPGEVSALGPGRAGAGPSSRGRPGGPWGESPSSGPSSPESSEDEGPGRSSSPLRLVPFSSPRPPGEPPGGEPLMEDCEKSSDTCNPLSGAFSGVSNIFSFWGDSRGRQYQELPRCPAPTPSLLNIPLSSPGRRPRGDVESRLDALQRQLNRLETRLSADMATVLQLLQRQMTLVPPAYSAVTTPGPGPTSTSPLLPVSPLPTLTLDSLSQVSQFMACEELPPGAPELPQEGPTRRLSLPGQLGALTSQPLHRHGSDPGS

Turning to `NC(N)=NCCCCN=C(N)N`, the Potency entry in experiment [1] is “inactive”. For the same compound, the compound was called inactive in experiment [2], in experiment [3], in experiment [4] and in [5].
In the case of `COc1cccc2c1[C@@H]1CN(CCCCn3c(=O)[nH]c4c(sc5ncc(-c6ccccc6)nc54)c3=O)C[C@@H]1CO2`, the Potency result in experiment [1] was “inactive”. In addition, the outcome in experiment [2], in experiment [3], in experiment [4] and in experiment [5] was inactive.
Turning to `O=C1CC[C@H](C(=O)N2CCCCC2)N1`, the Potency result in experiment [6] is “inactive”.
With `OCCCc1ccccc1`, the Potency entry in experiment [6] was “inactive”.
For the compound `N[C@@H](Cc1cc(I)c(O)c(I)c1)C(=O)O`, the Potency result in experiment [6] was “inactive”.
Take `O=C(OCC(COC(=O)c1cccnc1)(COC(=O)c1cccnc1)COC(=O)c1cccnc1)c1cccnc1`: in experiment [6], the Potency result was “inactive”.
For the compound `NCC(=O)O`, the Potency entry in experiment [6] was “inactive”.
Regarding `O=C(O)CCC(=O)OC[C@@H](NC(=O)C(Cl)Cl)[C@H](O)c1ccc([N+](=O)[O-])cc1`, in experiment [6], the Potency entry was “inactive”.
For `CCCCCC(=O)O[C@]1(C(C)=O)CC[C@H]2[C@@H]3CCC4=CC(=O)CC[C@]4(C)[C@H]3CC[C@@]21C`, the Potency result in experiment [6] is “inactive”.
With `CC(=O)Nc1ccc(S(=O)(=O)Nc2cc(C)on2)cc1`, in experiment [6], the Potency result is “inactive”.
`CC(=O)OCC(=O)Nc1cc(C#N)cc(NC(=O)COC(C)=O)c1Cl`: the Potency result in experiment [6] is “inactive”.
Take `CC(C)N(CCC(=O)c1ccc2ccccc2c1)Cc1ccccc1`: the Potency in experiment [7] was 3.16 µM (active). For the same compound, the call in experiment [2], in [3], in experiment [4] and in experiment [5] was inactive.
In the case of `CC(=O)Nc1ccn(C2COC(COC(=O)c3ccccc3)O2)c(=O)n1` (centres undefined), the Potency entry in experiment [6] was “inactive”.
With `O=S(=O)(O)c1ccc2nc(-c3ccccc3)[nH]c2c1`, the Potency entry in [7], in experiment [8] and in experiment [9] was “inactive” in each case.
For `CO[C@@]1(NC(=O)CSC[C@@H](N)C(=O)O)C(=O)N2C(C(=O)O)=C(CSc3nnnn3C)CS[C@@H]21`, the Potency result in experiment [6] is “inactive”.
